Experimental data from PubChem BioAssay AID651958 (The Scripps Research Institute Molecular Screening Center, 2012).
Among all 370,000 compounds or so, about 2,000 (0.54%) were called active. The sample holds actives, similar compounds and a random draw of the others, so the mix is not that of the screen. A number with no mark means an inactive call. Cut-off read from the data, not from the text of the source: active = inhibition above about 30%; inactive = the rest.

Tested on: Crimean-Congo hemorrhagic fever virus L polyprotein viral ovarian tumor (vOTU) protease domain
Assay: CCHFV vOTU protease inhibitors, primary screen, biochemical, Pep-AMC substrate, fluorescence (AID 651958); note: 0% = vehicle wells with enzyme and 100% = no enzyme wells
Conditions: at 11.5 µM, stronger effect = higher value

Compared with COc1cc(CN2CCCC(C(=O)c3ccc(SC)cc3)C2)cc(Cl)c1O (configuration not stated), COc1ccc(C(=O)N2CCCC(C(=O)c3ccccc3OC)C2)cc1OC (configuration not stated) is higher in inhibition: 2.91% for the first, 4.28% for the second.

Compared with CCOC(=O)[C@H]1[C@H]2COc3ccccc3[C@@H]2N2C(=O)CN(Cc3ccccc3)C(=O)[C@@]12C, Cc1ccc(C)c(OCCC(=O)OCC(=O)NC(=O)NCc2ccccc2)c1 is higher in inhibition: -6.74% for the first, 0.04% for the second.

First: CN1CCN(c2ccncc2S(=O)(=O)N2CCCC2)CC1
Second: CN1CCN(S(=O)(=O)c2cccc(C(=O)Nc3sccc3C#N)c2)CC1
The inhibition of the first is lower: -8.15% for the first, -2.97% for the second.

First: COc1ccc(C(CNC(=O)COc2ccccc2OC)N2CCCCC2)cc1 (configuration not stated)
Second: CN(CC(=O)NCC(c1ccccc1)N1CCCC1)S(=O)(=O)c1ccc(Cl)cc1 (configuration not stated)
The inhibition of the first is higher: 0.37% for the first, -5.38% for the second.

Going from N#Cc1c(N)nc2c(c1N)CC(C(F)(F)F)O2 (configuration not stated) to C=CCSC1=C(C#N)C(c2cc(Br)c(O)c(OC)c2)CC(=O)N1 (configuration not stated), the inhibition rises from -10.2% to -4.94%.

Going from CCCCOCCCNC(=O)C[C@@H]1C[C@@]2(C(=O)OCC)CCCC=C2N(CCC2=CCCCC2)C1=O to CC1(c2cccc(Br)c2)NC(=O)N(CC(=O)NCCC2=CCCCC2)C1=O (configuration not stated), the inhibition falls from 15.7% to 6.44%.

First: COCCNC(=O)c1onc(CSc2cccc(C)c2)c1C(=O)O
Second: COc1cccc(CNC(=O)COC(=O)CN2C(=O)NC3(CCCCC3C)C2=O)c1 (configuration not stated)
The inhibition of the first is higher: -0.14% for the first, -7.15% for the second.

Going from CCCc1ccc(C(=O)COC(=O)CN2C(=O)NC3(CCCCC3C)C2=O)cc1 (configuration not stated) to COC(=O)CN1C(=O)C2(C(C(=O)OC)=C(N)Oc3ccccc32)C2=C1CC(C)(C)CC2=O (configuration not stated), the inhibition falls from 16.5% to -11.2%.

First: Cc1ncc([N+](=O)[O-])n1CCOC(=O)c1ccc(Br)cc1
Second: O=C(CCl)N(Cc1cccc([N+](=O)[O-])c1)c1cccc(Cl)c1
The inhibition of the first is lower: -0.48% for the first, 0.95% for the second.

First: CCCCCCCNc1nc(Cl)nc(NCCO)n1
Second: CCCCC(=O)N(C)c1c(CC)nc2c(OCc3ccc(Cl)cc3Cl)cccn12
The inhibition of the first is lower: 12.8% for the first, 28.5% for the second.

First: CC1CCCN(c2ccc(C(=O)NCCc3ccccc3)cn2)C1 (configuration not stated)
Second: COc1ccc(CCC(C)N2CCc3ccccc3C2)cc1 (configuration not stated)
The inhibition of the first is lower: -7.43% for the first, 2.02% for the second.

Compared with CCC(=O)N(C)C(c1ccccc1Cl)c1nnnn1-c1c(C)cccc1C (configuration not stated), COc1ccc(-n2nnnc2C(c2cccc3ccccc23)N2CCC(n3c(=O)[nH]c4ccccc43)CC2)cc1 (configuration not stated) is higher in inhibition: -4.14% for the first, 7.58% for the second.

Going from CC(=O)OCc1cc(=O)n(C)c(=O)n1C to COc1ccc(CCn2c(O)c(C=NCCCn3ccnc3)c(=O)[nH]c2=O)cc1OC, the inhibition rises from -3.25% to 2.55%.

First: [2H]C(CCOS(N)(=O)=O)c1ccccc1 (configuration not stated)
Second: O=C1C(Cl)=C(Oc2ccccc2)C(=O)c2ccccc21
The inhibition of the first is lower: -9.88% for the first, 6.2% for the second.

Going from COc1ccc(N2CCN(C3CCCCC3NS(=O)(=O)c3ccccc3)CC2)cc1 (configuration not stated) to COc1ccc(S(=O)(=O)NC(C)C(=O)N2CCCCCC2)cc1 (configuration not stated), the inhibition falls from 19.5% to -2.68%.

Compared with Cc1ccc(S(=O)(=O)/N=S(\C)C(C)C)cc1 (configuration not stated), Cc1ccc(S(=O)(=O)N[C@H](CO)C(C)C)cc1 is higher in inhibition: -11.6% for the first, 6.27% for the second.

Going from CC(=O)N1Cc2cc(C(=O)NCc3cccc(F)c3)nc(-c3cccc(C4=CCCCC4)c3)c2[C@H]1CCO to Cc1ccc(C(C(=O)NC2CCCC2)N(Cc2ccco2)C(=O)CCC(=O)Nc2ccccn2)cc1 (configuration not stated), the inhibition falls from 9.9% to 3.43%.

Going from Cc1ccc(S(=O)(=O)N(c2cccc(C)c2)C2CCS(=O)(=O)C2)cc1 (configuration not stated) to CC(C)NS(=O)(=O)c1ccc(NC(=O)C2CCCCC2)cc1, the inhibition falls from 4.15% to -0.67%.

Going from CN1CCN(C(=O)C2=C[C@H](c3ccc4c(c3)OCO4)C[C@H](OCc3ccc(CO)cc3)O2)CC1 to CSCC(=O)N1CCCC(C(=O)c2cc(F)ccc2F)C1 (configuration not stated), the inhibition falls from -2.44% to -7.31%.

Going from COc1cc(CN(C)Cc2nc3cc(C(F)(F)F)ccc3c(=O)[nH]2)ccc1OC(F)F to Cc1cc(Cl)c(S(=O)(=O)NCc2cccnc2)cc1OCC(N)=O, the inhibition falls from 14.7% to -2.02%.

Compared with CC1(C)CC(=O)C(N=Nc2c(F)cccc2F)=C(O)C1, Cc1ccc(S(=O)(=O)NC2CCCCCC2)cc1C(N)=O is lower in inhibition: 10.4% for the first, -2.9% for the second.

Compared with CC(C)N1CCC(NC(=O)Nc2ccccc2)CC1, Cc1ccc(NC(=O)COC(=O)C2C3CC4OC(=O)C2C4C3)cc1Cl (configuration not stated) is higher in inhibition: -6.34% for the first, 6.39% for the second.

Going from COP(=O)(OC)C(NC(=O)c1ccc(C)cc1)C(Cl)(Cl)Cl (configuration not stated) to CCCCN=C1C([N+](=O)[O-])=CC=C2C1=NC1(CCCCC1)N2O, the inhibition rises from -12.8% to 9.17%.

CN1c2ccc(C=O)c3c(C=O)ccc(c23)N(C)C1(C)C was tested, and the inhibition was 65.2% (active).
In the case of CCc1ccc(OCC(=O)NCC(c2ccc(Cl)cc2)N2CCCCC2)cc1 (configuration not stated), the inhibition is reported as 31% (active).
In the case of CC1CCCCC12NC(=O)N(CC(=O)OCC(=O)NCc1ccc(F)cc1)C2=O (configuration not stated), the inhibition is reported as 34.9% (active).
In the case of O=C1Nc2ccc([N+](=O)[O-])cc2C1=Nc1cccc(CO)c1, the inhibition is reported as 58.7% (active).
COc1ccc(S(=O)(=O)/N=C2\C=C(NS(=O)(=O)c3ccccc3)C(=O)c3ccccc32)cc1 was tested, and the inhibition was 65% (active).
In the case of Cc1ccc(S(=O)(=O)/N=C2\C=C(NS(=O)(=O)c3ccc(C)cc3)C(=O)c3ccccc32)cc1, the inhibition is reported as 77.7% (active).
With COCCn1nnnc1C(c1cc2ccc(OC)cc2[nH]c1=O)N1CCc2ccccc2C1 (configuration not stated) the inhibition was 103% (active).
COc1ccc(F)cc1C(=O)C1CCCN(C(=O)CCc2ccccn2)C1 (configuration not stated) was tested, and the inhibition was 32.7% (active).
Cc1nnc(SC(C)C(=O)Nc2ccc(S(=O)(=O)NC3CCCCC3)cc2)s1 (configuration not stated) was tested, and the inhibition was 31.6% (active).
For CC(=O)N(C1=C(Cl)C(=O)c2ccccc2C1=O)c1ccc(C(=O)O)cc1, the inhibition was 99.3% (active).
In the case of COc1ccc2c(c1)c(=Cc1ccc(N(C)C)cc1)c1cc(-c3ccccc3)[n+](C)n12, the inhibition is reported as 55.6% (active).
